Only some compounds are listed: those with a hit (about 6.3% of all), similar ones and a draw of the others.
DPM-DC inhibit: S. pneumoniae DPM-DC inhibitors, primary screen, biochemical, PK/LDH-coupled NADH fluorescence; diphosphomevalonate decarboxylase (Streptococcus pneumoniae D39); purified DPM-DC; calls only at 10 µM; 65,000 tested, 0.49% active;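 active = the 320 compounds with the highest percent inhibition in the single-dose primary screen, excluding strongly autofluorescent ones, cut at about 32% in these data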;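 note: kinetic rate of NADH fluorescence loss reporting ADP formed by the decarboxylase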
Spn PMK inh: S. pneumoniae PMK inhibitors, primary screen, biochemical, mevalonate pathway, pilot trial included. inhibition, % at 10 µM. purified PMK, PK/LDH-coupled NADH absorbance 340 nm. 65,000 tested, 0.49% active. phosphomevalonate kinase (Streptococcus pneumoniae D39);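 active = top-ranked compounds by inhibition in the single 10 µM screen, taking a fixed number of the strongest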;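 note: 0% = full reaction with DMSO carrier and 100% = background rate without enzyme reaction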
MK inhibit: S. pneumoniae MK inhibitors, primary screen, biochemical, PK/LDH-coupled NADH absorbance; mevalonate kinase [Streptococcus pneumoniae D39]; purified MK, PK/LDH-coupled NADH absorbance 340 nm; inhibition, % at 10 µM; 65,000 tested, 0.48% active;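 active = ranked among the strongest by inhibition in the single 10 µM screen, a fixed top-ranked set picked for dose follow-up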
Autofluor 339: intrinsic fluorescence of library compounds, ex339/em460 – biochemical, MLSMR library, data from DPM-DC assay, artefact control, profiling panel. compound autofluorescence, ex339/em460 nm, NADH buffer; stronger effect = higher value; 1 = no-compound wells, NADH background. fluorescence fold increase at 10 µM. 65,000 tested, 5.5% active. AID 709, 2007;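 active = at 10 µM, mean starting fluorescence two-fold or more over control wells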;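 note: signal is the first read of a kinetic run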
Abs 340nm: compound light absorbance at 340 nm, profiling panel, artefact control, biochemical, MLSMR library, data from PS, PMK, MK assays | compound absorbance at 340 nm, fold over control | fold change at 10 µM | 65,000 tested, under 10 active | AID 708, 2007;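 active = at 10 µM dose, initial 340 nm absorbance at least 2 fold that of control wells; inactive = change under 2 fold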;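 note: initial absorbance extrapolated from kinetic A340 decline of NADH oxidation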
NADH enzymes: inhibitors of PK/LDH coupling enzymes, profiling panel, artefact control, biochemical, MLSMR library; IC50, µM (highest dose often 10 µM), for the others: at the top dose inhibition; AID 774, 2007; coupled PK/LDH NADH assays, four targets; 65,000 tested, 0.02% active;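 active = single-dose screening hits from any of four coupled enzyme assays that gave an IC50 when retested across doses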;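 note: the DPM-DC format reads NADH fluorescence rather than 340 nm absorbance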
The depositor's hits bear a star.

How did CCOC(=O)c1cc2c(=O)n3cccc(C)c3nc2n(C)c1=N do in these assays?
DPM-DC inhibit: inactive; Spn PMK inh: 5; MK inhibit: 5; Autofluor 339: 1.1; Abs 340nm: 1.1; NADH enzymes: 3%

How did Cc1nc2sc(C(c3ccccc3)N3CCN(C)CC3)c(O)n2n1 (stereo not given) do in these assays?
DPM-DC inhibit: inactive; Spn PMK inh: 5; MK inhibit: 4; Autofluor 339: 1.1; Abs 340nm: 1.1; NADH enzymes: 3%

How did CCOC(=O)c1cc2c(=O)n3ccccc3nc2n(CC2CCCO2)c1=NC(C)=O (stereo not given) do in these assays?
DPM-DC inhibit: inactive; Spn PMK inh: 12; MK inhibit: 10; Autofluor 339: 2*; Abs 340nm: 1; NADH enzymes: 9%

Results for COc1ccc(CCn2c(=N)c(C#N)cc3c(=O)n4ccccc4nc32)cc1 ?
DPM-DC inhibit: inactive; Spn PMK inh: 1; MK inhibit: 10; Autofluor 339: 1.3; Abs 340nm: 1; NADH enzymes: 4%

How did C=CCNC(=O)C1CCCN(S(C)(=O)=O)C1 (stereo not given) do in these assays?
DPM-DC inhibit: inactive; Spn PMK inh: 28*; MK inhibit: 0; Autofluor 339: 1.1; Abs 340nm: 1; NADH enzymes: 9%

Results for CCC1SC(N)=NC1=O (stereo not given) ?
DPM-DC inhibit: inactive; Spn PMK inh: 3; MK inhibit: 0; Autofluor 339: 1; Abs 340nm: 1; NADH enzymes: 1%

Results for COC(=O)C(NC(=O)c1ccccc1)=C1C=C(C)OC(C)=C1 ?
DPM-DC inhibit: inactive; Spn PMK inh: 29*; MK inhibit: 0; Autofluor 339: 1.1; Abs 340nm: 1.3; NADH enzymes: 10%

Results for N=c1oc2c3c4c(cc2cc1C(=O)Nc1ccccc1)CCCN4CCC3 ?
DPM-DC inhibit: inactive; Spn PMK inh: 0; MK inhibit: 2; Autofluor 339: 1.6; Abs 340nm: 1.1; NADH enzymes: 1%

What do the screens show for `CN(C)Cc1cc(C(C)(C)c2cc(CN(C)C)c(O)c(CN(C)C)c2)cc(CN(C)C)c1O`?
DPM-DC inhibit: inactive; Spn PMK inh: 2; MK inhibit: 0; Autofluor 339: 1.1; Abs 340nm: 1; NADH enzymes: 1%

What do the screens show for `O=C(c1ccccc1-c1nc(-c2ccc(Cl)cc2)no1)N1CCCC1`?
DPM-DC inhibit: inactive; Spn PMK inh: 7; MK inhibit: 6; Autofluor 339: 1; Abs 340nm: 1; NADH enzymes: 4%

What do the screens show for `CCOc1cccc(C2c3c(oc4cc(C)c(C)cc4c3=O)C(=O)N2CCCN(C)C)c1` (stereo not given)?
DPM-DC inhibit: inactive; Spn PMK inh: 9; MK inhibit: 9; Autofluor 339: 1.1; Abs 340nm: 1.1; NADH enzymes: 8%

How did c1ccc2[nH]c(-c3ccnc4ccccc34)nc2c1 do in these assays?
Spn PMK inh: 13; MK inhibit: 8; Autofluor 339: 2.1*; Abs 340nm: 1.1; NADH enzymes: 11%

What do the screens show for `CCN1CCN(C(c2ccccc2OC)c2nnnn2C2CCCCC2)CC1` (stereo not given)?
DPM-DC inhibit: inactive; Spn PMK inh: 18; MK inhibit: 14; Autofluor 339: 1.1; Abs 340nm: 0.99; NADH enzymes: 11%

How did O=C(NC1CCCC1)c1ccc2nc(-c3ccco3)c(-c3ccco3)nc2c1 do in these assays?
DPM-DC inhibit: inactive; Spn PMK inh: 19; MK inhibit: 20; Autofluor 339: 2.9*; Abs 340nm: 1; NADH enzymes: 17%

Results for CCC(NC(=O)c1ccccc1O)c1ccccc1 (stereo not given) ?
Spn PMK inh: 9; MK inhibit: 10; Autofluor 339: 3.7*; Abs 340nm: 1; NADH enzymes: 10%

What do the screens show for `Cc1cc(N)n2nc(-c3ccccc3)cc2n1`?
DPM-DC inhibit: inactive; Spn PMK inh: 9; MK inhibit: 3; Autofluor 339: 1.6; Abs 340nm: 1; NADH enzymes: 5%

How did Nc1nnc(CCS(=O)(=O)c2cc(Cl)ccc2Cl)s1 do in these assays?
DPM-DC inhibit: inactive; Spn PMK inh: 0; MK inhibit: 53*; Autofluor 339: 1.1; Abs 340nm: 1; NADH enzymes: 18%

How did CC(=O)Nc1cccc(Oc2cc(C#N)c(C#N)cc2N2CCCCCC2)c1 do in these assays?
DPM-DC inhibit: inactive; Spn PMK inh: 0; MK inhibit: 2; Autofluor 339: 1.5; Abs 340nm: 1.1; NADH enzymes: 1%

How did COC(=O)c1cc2oc(C)cc2n1CC(=O)Nc1ccc(OC)c(OC)c1OC do in these assays?
DPM-DC inhibit: inactive; Spn PMK inh: 8; MK inhibit: 7; Autofluor 339: 1.1; Abs 340nm: 1; NADH enzymes: 6%

What do the screens show for `CCNc1nc(Oc2ccccc2)nc(OC(C)C(=O)OCC)n1` (stereo not given)?
DPM-DC inhibit: inactive; Spn PMK inh: 7; MK inhibit: 6; Autofluor 339: 1.1; Abs 340nm: 1; NADH enzymes: 7%

Results for COc1ccccc1-n1c(CNc2c(C)cccc2C)nnc1SCC(=O)N1CCOCC1 ?
DPM-DC inhibit: inactive; Spn PMK inh: 8; MK inhibit: 7; Autofluor 339: 1; Abs 340nm: 1; NADH enzymes: 7%

Results for CCCC(=O)Nc1ccc2c(c1)C(=O)N(CCC(=O)O)C2=O ?
Spn PMK inh: 8; MK inhibit: 10; Autofluor 339: 3.8*; Abs 340nm: 1.1; NADH enzymes: 9%

How did Cc1cc(C)n(-c2nc(NCc3cccnc3)c3c4c(sc3n2)COC(C)(C)C4)n1 do in these assays?
Spn PMK inh: 7; MK inhibit: 2; Autofluor 339: 3.7*; Abs 340nm: 1.1; NADH enzymes: 5%

How did CCOC(=O)c1sc(Nc2nc3c(OC)cccc3s2)nc1C do in these assays?
DPM-DC inhibit: active; Spn PMK inh: 10; MK inhibit: 0; Autofluor 339: 2.2*; Abs 340nm: 1; NADH enzymes: 9%

What do the screens show for `COC(=O)CN(c1ccccn1)S(=O)(=O)c1ccccc1`?
DPM-DC inhibit: inactive; Spn PMK inh: 6; MK inhibit: 2; Autofluor 339: 3.1*; Abs 340nm: 1; NADH enzymes: 10%

How did OCCN(Cc1ccccc1)Cc1ccccc1F do in these assays?
DPM-DC inhibit: inactive; Spn PMK inh: 7; MK inhibit: 48*; Autofluor 339: 1.1; Abs 340nm: 1.1; NADH enzymes: 19%

How did Cc1ccc2nc(N3CCN(C(=O)c4cccs4)CC3)c(C#N)cc2c1 do in these assays?
DPM-DC inhibit: inactive; Spn PMK inh: 11; MK inhibit: 1; Autofluor 339: 2.4*; Abs 340nm: 0.98; NADH enzymes: 8%

Screening data as filed in PubChem.
